Shown are actives, neighbours in structure and some others; about 4.1% of the full set was active somewhere.
hgDAF-12 ag = agonists of H. glycines DAF-12 nuclear receptor. HEK293 GAL4-hgDAF12 UAS-luciferase reporter, agonist luminescence; normalized to butyrate control. activation, % at 6.8 µM. actives 1.8% (n = 370,000);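 active means activation above a cutoff set at the mean of all screened compounds plus 3 SD, cut at about 10% in these data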;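 further: 0% = DMSO wells and 100% = sodium butyrate wells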
DAX1 inh-1 = DAX1 (NR0B1) inhibition, primary screen; HEK293T StAR-luciferase reporter, SF-1/DAX-1 repression relief; inhibition, % at 6.8 µM; actives 1.1% (n = 370,000); AID 652010;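 active means inhibition above the mean over all tested compounds plus 3 SD, cut at about 3.6% in these data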;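 further: 0% = DAX-1 cells with DMSO and 100% = cells lacking DAX-1 with DMSO; higher inhibition means more luminescence from relief of DAX-1 repression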
DAX1 inh-2 = inhibits human nuclear receptor DAX1; HEK293 Gal4-DAX1 luciferase reporter, luminescence; inhibition, % at 6.75 µM; actives 0.99% (n = 340,000);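 active means inhibition above the mean over all tested compounds plus 3 SD, cut at about 4.2% in these data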;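 further: 0% = DAX1-transfected cells with DMSO and 100% = empty-vector control cells with DMSO; inhibition shows as a rise in luminescence from relieved DAX1 repression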
Target sequence (P51843 207-470 limits assumed): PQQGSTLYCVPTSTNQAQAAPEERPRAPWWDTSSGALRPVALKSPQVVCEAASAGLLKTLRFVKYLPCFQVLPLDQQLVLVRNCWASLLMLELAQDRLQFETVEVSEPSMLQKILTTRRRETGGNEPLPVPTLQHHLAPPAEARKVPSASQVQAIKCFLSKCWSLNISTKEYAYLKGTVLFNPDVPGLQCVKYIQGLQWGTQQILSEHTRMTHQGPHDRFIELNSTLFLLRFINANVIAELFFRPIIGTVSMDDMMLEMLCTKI
hcDAF12 agonist = activators of H. contortus DAF-12 nuclear receptor; HEK293 hcDAF-12 lit1-tk-luc reporter, luminescence; 0% DMSO, 100% Δ7-dafachronic acid; activation, % at 6.8 µM; actives 1.4% (n = 370,000); AID 652067;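 active means activation above the mean of all tested compounds plus 3 SD, cut at about 5.5% in these data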;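 further: 100% = response to 3 µM Δ7-dafachronic acid high control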
ssDAF-12 act = activators of S. stercoralis DAF-12 nuclear receptor | HEK293 ssDAF-12/GRIP1 lit1-tk-luc reporter, luminescence; % of 3 µM dafachronic acid response | actives 1% (n = 370,000) | activation, % at 6.8 µM | AID 652126;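 active means activation above the mean over all tested compounds plus 3 SD, cut at about 0.9% in these data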;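 further: 0% = DMSO-only wells and 100% = 3 µM delta7-dafachronic acid wells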
* hit, by the source's call; . = no result given.

SMILES	hgDAF-12 ag	DAX1 inh-1	DAX1 inh-2	hcDAF12 agonist	ssDAF-12 act
O=C(CSc1nnc(-c2cnccn2)n1-c1ccccc1)Nc1ccc2c(c1)OCCO2	-1.9	-0.7	.	-1.1	-1.5
CCn1c(/C=C/c2cc[n+](C)cc2)nc2ccccc21	1.9	-0.2	4.2*	2.3	-1.2
O=C(NCc1ccccc1)C(c1ccncc1)n1c(=O)c(-c2ccco2)nc2ccccc21 (stereo unspecified)	2.3	0.8	.	-0.4	-0.8
CCOC(=O)/C(C#N)=C/C1=C(N2CCOCC2)C(C)(C)OCC1	-0.2	0.7	4.3*	0.0	-1.2
Cn1ccnc1C(=O)O[C@@H]1CCC[C@@]2(C(=O)N(Cc3ccccc3)c3ccccc32)[C@H]1NC(=O)CCc1ccccc1	-1.0	-1.1	.	-2.7	-1.1
COc1cccc(S(=O)(=O)N(C)C[C@H]2Oc3cc(Br)ccc3S(=O)(=O)N([C@@H](C)CO)C[C@H]2C)c1	-1.1	-1.7	-0.5	1.4	-1.1
COc1ccccc1C(=O)Nc1ccc(N2CCN(C(C)=O)CC2)cc1	-0.4	0.1	-0.5	-1.4	-1.8
COC(=O)c1cc(-c2ccc(OC)cc2)n[nH]1	10.6*	0.1	2.1	-0.4	-1.0
Cc1nc(NC(=O)c2ccccc2)nc2cc3c(cc12)OCO3	11.8*	2.2	1.3	1.9	0.5
COc1ccccc1CCC(=O)Nc1ccc2c(c1)c(=O)n(C)n2-c1cccs1	2.0	-5.0	.	-2.0	-1.3
CCCCCCCCN1C(=O)[C@@H](CC(=O)N2CCN(C(=O)C3CC3)CC2)C[C@@]2(C(=O)OC)C1=C[C@H](COCc1ccccc1)O[C@@H]2C	1.4	-0.2	.	0.7	-0.9
Cc1cccc(C=NNc2cc(C)c3cccc(C)c3n2)n1	12.0*	1.3	.	3.9	0.6
O=C(N[C@H]1CC[C@@H]2SC[C@@H](C(=O)O)N2C1=O)OCC1c2ccccc2-c2ccccc21	0.4	-0.7	.	-0.8	-1.3
CC(=O)NCCNC(=O)c1ccc(CSc2ccc(Cl)cc2)cc1	7.7	2.1	3.5	2.4	0.9*
CC(C)[C@@H](CO)NC(=O)c1ccc2c3n(nc2c1)-c1ccccc1CO3	9.7	2.6	-1.2	5.2	0.3
c1ccc2c(c1)NC1(CCCCCC1)n1c-2nc2ccccc21	9.6	2.2	1.4	3.3	-0.9
O=C(NN=C1CCCC1)c1ccccc1O	10.6*	0.2	2.8	0.0	-0.4
C[C@@H]1/C=C/CC(=O)N[C@H](c2cccc(Br)c2)[C@H](C)/C=C/CC(=O)N[C@@H]1c1cccc(Br)c1	-2.0	-1.1	.	-3.5	-1.4
N#C/C(=C\Nc1ccccc1O)c1nc2ccccc2o1	4.7	-0.3	1.8	6.3*	0.5
O=C(Nc1nccs1)c1ccc(COc2ccccc2)o1	11.0*	1.5	2.7	2.0	-0.4
COc1cccc(C(=O)Cn2c(NCCO)nc3ccccc32)c1	-0.4	0.0	-0.6	-0.2	-0.9
O=C(Nc1cc(Oc2ccc(Cl)cc2)cc([N+](=O)[O-])c1)c1ccco1	-2.5	-0.4	-0.6	5.6*	-1.0
CCOC(=O)N1CCC(Nc2nc3ccccc3nc2NS(=O)(=O)c2ccc(Cl)cc2)CC1	8.9	2.3	1.7	8.2*	0.2
Cc1ccc(C(=O)c2cc3ccccc3o2)cc1C	11.1*	2.1	2.9	4.9	0.6
O=C(NC1CCCCC1)C(C1CC1)n1c(=O)c(-c2ccco2)nc2ccccc21 (stereo unspecified)	-3.3	0.0	.	0.1	1.9*
SMILES	hgDAF-12 ag	DAX1 inh-1	DAX1 inh-2	hcDAF12 agonist	ssDAF-12 act
COc1ccc(NC(=O)CSc2nnc3ccc(-c4cccnc4)nn23)cc1OC	3.2	-3.3	1.4	-0.3	-0.5
Cc1ccc2c(c1)c(-c1csc(N)n1)c(C)n2C	1.8	0.4	0.1	2.9	1.6*
Cc1ccc(-c2nnn(CC(=O)N(CC(=O)NC3CCCCC3)c3ccccc3F)n2)o1	-1.0	0.3	4.2*	-1.5	-1.5
COC(=O)c1sc(NC(=O)COc2ccccc2OC)nc1C	-0.2	0.2	-0.2	0.4	-1.9
Cn1cc(Cc2ccc(C(=O)N3CCN(Cc4ccccc4)CC3)cn2)c2ccccc21	-2.7	-1.6	.	-0.5	-0.5
COc1cccc(-c2cc(NC=O)c3ncc(-c4ccc(C(C)=O)cc4)n3c2)c1	10.8*	-4.6	.	5.0	-0.2
COc1ccc(OC)c2sc(N3CCc4ccccc4C3)nc12	1.4	-0.9	-0.9	-0.2	-1.5
O=C(Nc1nccs1)c1cc2c(s1)-c1ccccc1OC2	10.4*	3.0	1.7	4.8	-0.2
O=C(Cc1ccc(F)cc1)N/N=C/c1ccc(-c2ccc(Cl)c(C(=O)O)c2)o1	2.9	0.0	0.5	-0.7	-1.7
COc1cc(OC)c(NC(=O)c2cccc(F)c2)cc1Cl	-1.6	0.4	-0.5	4.9	1.2*
CCOC(=O)COn1c(=O)c(-c2cccs2)[n+]([O-])c2ccccc21	2.2	0.4	0.3	-0.4	-0.8
Cc1ccccc1Cn1cc(CN2[C@@H](Cc3ccccc3)COc3cc(Br)ccc3S2(=O)=O)nn1	-1.9	-0.2	.	0.1	-0.7
O=C(CSc1nnc(-c2cnccn2)n1-c1ccccc1)Nc1ccc2cn[nH]c2c1	0.4	-0.5	.	2.5	0.5
CC(=O)c1cnc2cc(-c3ccccc3)nn2c1C	5.4	1.7	0.6	1.2	-0.3
O=C(NC1CCCCC1)C(c1cccnc1)N(C(=O)c1ccc(Cl)nc1)C1CCCCC1 (stereo unspecified)	1.1	-0.8	0.6	-1.4	1.7*
O=c1c2ccccc2nc2ccc(NCc3cccs3)nn12	5.8	1.9	4.7*	2.3	-1.4
Cc1nn(CCC(=O)NNC(=O)Nc2ccc(Cl)cc2)c(C)c1[N+](=O)[O-]	-0.5	0.5	.	-1.6	-1.4
COCCNc1nc(Oc2ccc(C(N)=O)cc2)c2sccc2n1	-2.6	-0.6	.	-2.2	-1.8
COCCNC(=O)C1CCCN(C(=O)/C=C/c2ccccc2)CC1 (stereo unspecified)	-2.0	0.2	.	-0.8	-1.5
Cc1cccc(COC[C@H](Cc2ccccc2)N2CCN(C(=O)c3cc(Cl)cc(Cl)c3)CCC2=O)c1	-1.6	0.2	.	-1.6	-0.8
O=C1NC(c2ccccc2)=N/C1=C/c1ccco1	9.1	1.6	1.6	2.8	1.0*
CC(=O)NC(C)(c1ccccc1)c1nc(-c2cccc3cccnc23)cs1 (stereo unspecified)	-2.5	-2.1	.	-0.7	-1.8
CCOC(=O)C1=CCN(S(=O)(=O)c2ccc(Cl)cc2)C1c1cccc(C)c1 (stereo unspecified)	-1.0	-0.8	.	-2.4	-0.9
Cc1csc(NC(=O)c2cc3c(s2)CCCCC3)n1	-2.1	-1.2	-3.9	3.4	-1.3
CSc1snc(SCC(N)=O)c1C#N	11.8*	0.0	-0.1	-1.2	-1.5
O=[N+]([O-])c1ccc(C2Nc3cccc4cccc(c34)N2)cc1	1.9	-0.4	1.0	3.1	1.6*
N/C(=N/O)C(c1ccccc1)c1ccccc1	3.0	1.0	-0.8	5.8*	-0.4
O=C(CNc1cccc2ccccc12)N/N=C/c1ccc(C(=O)O)cc1	-0.4	-0.4	-1.3	5.4	1.0*

Bioassay records deposited in PubChem BioAssay by The Scripps Research Institute Molecular Screening Center.
